Measured values as given in ChEMBL document CHEMBL1961873, “Compounds: GSK PKIS; Assays: Nanosyn kinase panel” (2012).

Assays:
[1] = biological target: T1, Inhibitor of nuclear factor kappa-B kinase subunit epsilon (Homo sapiens) (UniProt Q14164); details: at 1 µM;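 note: reported values are averaged percent inhibition figures against human IKKε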
T1 sequence (whole entry): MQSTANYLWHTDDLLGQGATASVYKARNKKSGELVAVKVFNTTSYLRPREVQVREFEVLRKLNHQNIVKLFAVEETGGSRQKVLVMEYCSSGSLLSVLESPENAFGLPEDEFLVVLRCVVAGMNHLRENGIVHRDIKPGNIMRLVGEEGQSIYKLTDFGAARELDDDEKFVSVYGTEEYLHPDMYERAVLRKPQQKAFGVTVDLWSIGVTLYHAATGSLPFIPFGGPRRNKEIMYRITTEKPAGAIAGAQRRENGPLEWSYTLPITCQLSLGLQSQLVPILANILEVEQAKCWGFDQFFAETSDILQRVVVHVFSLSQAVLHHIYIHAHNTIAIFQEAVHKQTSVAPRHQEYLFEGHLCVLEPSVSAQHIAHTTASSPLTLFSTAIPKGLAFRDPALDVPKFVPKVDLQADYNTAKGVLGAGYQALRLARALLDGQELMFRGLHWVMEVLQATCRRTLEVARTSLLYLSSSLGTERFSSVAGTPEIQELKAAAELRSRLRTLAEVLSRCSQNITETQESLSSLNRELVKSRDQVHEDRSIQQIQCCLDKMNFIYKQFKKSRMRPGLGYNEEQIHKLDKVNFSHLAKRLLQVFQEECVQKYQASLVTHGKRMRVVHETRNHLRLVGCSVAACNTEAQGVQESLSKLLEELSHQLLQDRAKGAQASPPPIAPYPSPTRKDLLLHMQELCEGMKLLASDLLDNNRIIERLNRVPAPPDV

[2] = biological target: T2, Serine/threonine-protein kinase Nek1 (Homo sapiens) (UniProt Q96PY6); details: at 0.1 µM
T2 sequence (whole entry): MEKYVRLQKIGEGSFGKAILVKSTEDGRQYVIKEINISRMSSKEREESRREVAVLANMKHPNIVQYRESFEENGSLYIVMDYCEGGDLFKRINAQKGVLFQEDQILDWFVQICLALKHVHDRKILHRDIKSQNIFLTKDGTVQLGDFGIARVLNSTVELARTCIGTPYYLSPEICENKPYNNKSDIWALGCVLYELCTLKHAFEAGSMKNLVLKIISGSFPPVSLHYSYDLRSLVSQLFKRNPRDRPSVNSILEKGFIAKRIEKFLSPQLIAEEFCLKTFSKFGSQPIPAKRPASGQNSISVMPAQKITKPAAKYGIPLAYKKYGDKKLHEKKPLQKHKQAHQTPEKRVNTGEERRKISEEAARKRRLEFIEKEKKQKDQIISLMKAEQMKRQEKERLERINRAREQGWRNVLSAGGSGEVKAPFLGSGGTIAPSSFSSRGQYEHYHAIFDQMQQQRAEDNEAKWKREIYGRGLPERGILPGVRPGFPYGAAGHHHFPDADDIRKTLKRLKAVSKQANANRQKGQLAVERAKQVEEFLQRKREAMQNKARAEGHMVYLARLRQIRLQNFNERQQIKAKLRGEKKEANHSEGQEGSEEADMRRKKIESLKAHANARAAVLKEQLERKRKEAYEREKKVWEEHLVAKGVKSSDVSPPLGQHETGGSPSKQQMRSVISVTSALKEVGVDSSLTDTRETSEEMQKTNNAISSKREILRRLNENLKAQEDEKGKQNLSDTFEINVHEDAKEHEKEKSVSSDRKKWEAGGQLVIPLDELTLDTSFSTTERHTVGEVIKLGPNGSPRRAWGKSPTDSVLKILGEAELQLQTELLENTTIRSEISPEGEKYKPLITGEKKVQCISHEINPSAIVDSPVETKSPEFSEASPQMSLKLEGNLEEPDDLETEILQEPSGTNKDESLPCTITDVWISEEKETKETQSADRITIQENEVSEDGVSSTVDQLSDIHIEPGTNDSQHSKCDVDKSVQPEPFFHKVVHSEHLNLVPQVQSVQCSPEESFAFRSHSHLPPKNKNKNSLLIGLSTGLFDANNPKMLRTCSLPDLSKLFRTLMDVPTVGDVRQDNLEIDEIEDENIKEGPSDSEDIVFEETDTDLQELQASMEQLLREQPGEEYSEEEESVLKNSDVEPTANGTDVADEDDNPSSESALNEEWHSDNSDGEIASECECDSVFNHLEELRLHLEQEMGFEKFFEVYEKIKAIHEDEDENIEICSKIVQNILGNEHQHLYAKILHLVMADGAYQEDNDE

[3] = biological target: T2, Serine/threonine-protein kinase Nek1 (Homo sapiens); details: at 1 µM
[4] = biological target: T3, Serine/threonine-protein kinase Nek2 (Homo sapiens) (UniProt P51955); details: at 0.1 µM
T3 sequence (whole entry): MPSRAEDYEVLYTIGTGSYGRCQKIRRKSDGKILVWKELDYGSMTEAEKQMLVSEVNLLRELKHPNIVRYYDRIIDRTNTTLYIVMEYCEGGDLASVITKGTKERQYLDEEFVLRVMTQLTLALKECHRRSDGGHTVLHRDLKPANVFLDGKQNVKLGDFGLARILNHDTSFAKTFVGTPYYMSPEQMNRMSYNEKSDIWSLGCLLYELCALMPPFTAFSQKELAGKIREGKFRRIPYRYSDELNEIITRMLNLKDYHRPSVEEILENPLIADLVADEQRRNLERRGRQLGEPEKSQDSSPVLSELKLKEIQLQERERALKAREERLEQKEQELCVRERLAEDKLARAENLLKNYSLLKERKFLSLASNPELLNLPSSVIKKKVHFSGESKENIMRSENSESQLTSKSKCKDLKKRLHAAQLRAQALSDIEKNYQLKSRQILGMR

[5] = biological target: T3, Serine/threonine-protein kinase Nek2 (Homo sapiens); details: at 1 µM
[6] = biological target: Serine/threonine-protein kinase Nek6 (Homo sapiens) (UniProt Q9HC98); details: at 0.1 µM
[7] = biological target: Serine/threonine-protein kinase Nek6 (Homo sapiens) (UniProt Q9HC98); details: at 1 µM
[8] = biological target: Serine/threonine-protein kinase Nek7 (Homo sapiens) (UniProt Q8TDX7); details: at 0.1 µM
[9] = biological target: Serine/threonine-protein kinase Nek7 (Homo sapiens) (UniProt Q8TDX7); details: at 1 µM
[10] = biological target: T4, Serine/threonine-protein kinase Nek9 (Homo sapiens) (UniProt Q8TD19); details: at 0.1 µM
T4 sequence (whole entry): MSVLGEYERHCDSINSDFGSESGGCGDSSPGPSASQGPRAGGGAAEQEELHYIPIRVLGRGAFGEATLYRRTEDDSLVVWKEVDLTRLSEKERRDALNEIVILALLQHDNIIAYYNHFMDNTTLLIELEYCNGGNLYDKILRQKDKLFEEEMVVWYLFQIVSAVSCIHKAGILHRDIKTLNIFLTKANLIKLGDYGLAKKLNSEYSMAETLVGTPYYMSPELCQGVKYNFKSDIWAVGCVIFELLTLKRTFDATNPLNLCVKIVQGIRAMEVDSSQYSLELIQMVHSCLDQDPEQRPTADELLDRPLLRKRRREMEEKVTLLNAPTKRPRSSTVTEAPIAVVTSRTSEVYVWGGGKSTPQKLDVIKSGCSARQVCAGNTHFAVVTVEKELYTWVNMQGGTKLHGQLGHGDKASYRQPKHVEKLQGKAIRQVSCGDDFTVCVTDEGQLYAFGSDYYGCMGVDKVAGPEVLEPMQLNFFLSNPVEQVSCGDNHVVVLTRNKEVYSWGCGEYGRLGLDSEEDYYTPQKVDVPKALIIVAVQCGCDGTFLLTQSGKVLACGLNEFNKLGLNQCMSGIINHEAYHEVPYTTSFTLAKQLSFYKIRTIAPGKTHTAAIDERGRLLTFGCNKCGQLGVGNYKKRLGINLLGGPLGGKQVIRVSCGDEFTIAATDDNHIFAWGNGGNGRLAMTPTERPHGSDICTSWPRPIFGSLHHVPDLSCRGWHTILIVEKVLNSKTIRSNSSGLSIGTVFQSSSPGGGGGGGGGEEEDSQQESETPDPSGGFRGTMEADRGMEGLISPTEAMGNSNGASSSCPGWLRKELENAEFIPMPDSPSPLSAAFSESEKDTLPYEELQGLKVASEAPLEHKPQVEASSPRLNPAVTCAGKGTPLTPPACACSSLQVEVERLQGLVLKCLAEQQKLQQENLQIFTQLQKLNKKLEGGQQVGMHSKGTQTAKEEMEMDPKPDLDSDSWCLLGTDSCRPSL

[11] = biological target: T4, Serine/threonine-protein kinase Nek9 (Homo sapiens); details: at 1 µM
[12] = biological target: Serine/threonine-protein kinase PLK1 (Homo sapiens) (UniProt P53350); details: at 0.1 µM
[13] = biological target: Serine/threonine-protein kinase PLK1 (Homo sapiens) (UniProt P53350); details: at 1 µM
[14] = biological target: T5, Dual specificity protein kinase TTK (Homo sapiens) (UniProt P33981); details: at 0.1 µM
T5 sequence (whole entry): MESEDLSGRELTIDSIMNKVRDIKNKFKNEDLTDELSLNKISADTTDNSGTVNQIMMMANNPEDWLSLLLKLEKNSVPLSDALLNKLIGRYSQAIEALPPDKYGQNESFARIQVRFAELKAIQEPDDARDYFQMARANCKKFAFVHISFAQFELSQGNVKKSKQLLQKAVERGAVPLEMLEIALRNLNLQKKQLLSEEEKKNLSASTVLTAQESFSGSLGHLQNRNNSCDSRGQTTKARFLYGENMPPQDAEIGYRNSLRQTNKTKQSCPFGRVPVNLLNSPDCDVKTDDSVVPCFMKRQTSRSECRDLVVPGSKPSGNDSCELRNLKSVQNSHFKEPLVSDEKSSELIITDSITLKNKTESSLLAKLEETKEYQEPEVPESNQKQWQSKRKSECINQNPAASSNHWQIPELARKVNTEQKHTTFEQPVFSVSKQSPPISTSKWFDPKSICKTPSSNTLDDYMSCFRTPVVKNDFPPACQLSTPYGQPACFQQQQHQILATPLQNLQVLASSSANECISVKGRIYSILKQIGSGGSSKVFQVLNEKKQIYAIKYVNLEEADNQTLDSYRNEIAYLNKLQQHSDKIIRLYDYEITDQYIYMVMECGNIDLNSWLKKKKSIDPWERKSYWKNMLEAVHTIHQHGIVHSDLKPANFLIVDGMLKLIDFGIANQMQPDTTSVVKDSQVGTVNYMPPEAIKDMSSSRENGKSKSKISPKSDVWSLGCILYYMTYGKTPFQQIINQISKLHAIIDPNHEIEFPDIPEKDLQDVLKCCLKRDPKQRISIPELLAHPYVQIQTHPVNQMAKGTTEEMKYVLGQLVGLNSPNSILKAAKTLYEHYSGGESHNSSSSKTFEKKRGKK

[15] = system: T6, Receptor-type tyrosine-protein kinase FLT3 (Homo sapiens), P36888 [D835Y]; details: at 1 µM
T6 sequence (whole entry): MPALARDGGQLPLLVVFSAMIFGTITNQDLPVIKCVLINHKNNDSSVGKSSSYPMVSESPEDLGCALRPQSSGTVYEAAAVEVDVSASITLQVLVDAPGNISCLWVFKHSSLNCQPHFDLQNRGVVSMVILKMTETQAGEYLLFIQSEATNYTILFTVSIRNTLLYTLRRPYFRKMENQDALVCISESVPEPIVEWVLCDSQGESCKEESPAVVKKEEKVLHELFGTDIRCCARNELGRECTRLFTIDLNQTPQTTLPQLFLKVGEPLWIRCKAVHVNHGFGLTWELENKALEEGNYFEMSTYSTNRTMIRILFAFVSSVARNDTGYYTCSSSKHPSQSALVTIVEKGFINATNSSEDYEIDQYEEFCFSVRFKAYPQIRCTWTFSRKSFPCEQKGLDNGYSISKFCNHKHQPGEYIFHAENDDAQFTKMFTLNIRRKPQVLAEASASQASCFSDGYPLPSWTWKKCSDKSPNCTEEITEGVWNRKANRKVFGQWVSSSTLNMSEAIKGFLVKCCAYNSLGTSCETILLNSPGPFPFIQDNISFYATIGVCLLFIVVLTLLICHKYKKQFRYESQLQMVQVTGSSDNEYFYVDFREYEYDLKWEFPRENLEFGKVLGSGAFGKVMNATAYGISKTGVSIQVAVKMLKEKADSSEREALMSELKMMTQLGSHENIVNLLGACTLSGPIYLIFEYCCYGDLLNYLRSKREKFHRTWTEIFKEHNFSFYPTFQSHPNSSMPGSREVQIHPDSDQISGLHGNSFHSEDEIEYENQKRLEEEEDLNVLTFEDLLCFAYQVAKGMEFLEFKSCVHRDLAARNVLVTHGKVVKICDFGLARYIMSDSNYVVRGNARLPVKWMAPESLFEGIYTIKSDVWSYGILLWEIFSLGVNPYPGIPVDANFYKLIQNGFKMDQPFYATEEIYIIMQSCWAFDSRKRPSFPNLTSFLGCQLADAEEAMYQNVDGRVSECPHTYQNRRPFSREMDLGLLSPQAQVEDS

[16] = biological target: Vascular endothelial growth factor receptor 3 (Homo sapiens) (UniProt P35916); details: at 0.1 µM
[17] = biological target: Vascular endothelial growth factor receptor 3 (Homo sapiens) (UniProt P35916); details: at 1 µM
[18] = biological target: Macrophage colony-stimulating factor 1 receptor (Homo sapiens) (UniProt P07333); details: at 0.1 µM
[19] = biological target: Macrophage colony-stimulating factor 1 receptor (Homo sapiens) (UniProt P07333); details: at 1 µM
[20] = biological target: Tyrosine-protein kinase Fyn (Homo sapiens) (UniProt P06241); details: at 0.1 µM
Sequence of Tyrosine-protein kinase Fyn (Homo sapiens) (P06241 2-537 limits assumed): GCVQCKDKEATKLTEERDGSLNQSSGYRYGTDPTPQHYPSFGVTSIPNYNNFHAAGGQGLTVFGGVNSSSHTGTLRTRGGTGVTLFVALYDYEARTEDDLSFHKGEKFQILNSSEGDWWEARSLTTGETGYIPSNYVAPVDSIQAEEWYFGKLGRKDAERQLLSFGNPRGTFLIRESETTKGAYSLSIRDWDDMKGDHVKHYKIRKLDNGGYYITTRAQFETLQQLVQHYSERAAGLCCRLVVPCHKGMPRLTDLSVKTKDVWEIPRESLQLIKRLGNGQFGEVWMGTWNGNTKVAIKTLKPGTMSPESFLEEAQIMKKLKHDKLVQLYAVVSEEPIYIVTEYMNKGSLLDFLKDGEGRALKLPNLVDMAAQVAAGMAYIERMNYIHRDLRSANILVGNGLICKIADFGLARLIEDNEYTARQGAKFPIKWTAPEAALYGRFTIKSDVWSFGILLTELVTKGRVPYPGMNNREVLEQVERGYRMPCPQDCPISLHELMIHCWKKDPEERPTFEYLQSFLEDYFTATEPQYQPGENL

Sequence of Macrophage colony-stimulating factor 1 receptor (Homo sapiens) (P07333 whole entry): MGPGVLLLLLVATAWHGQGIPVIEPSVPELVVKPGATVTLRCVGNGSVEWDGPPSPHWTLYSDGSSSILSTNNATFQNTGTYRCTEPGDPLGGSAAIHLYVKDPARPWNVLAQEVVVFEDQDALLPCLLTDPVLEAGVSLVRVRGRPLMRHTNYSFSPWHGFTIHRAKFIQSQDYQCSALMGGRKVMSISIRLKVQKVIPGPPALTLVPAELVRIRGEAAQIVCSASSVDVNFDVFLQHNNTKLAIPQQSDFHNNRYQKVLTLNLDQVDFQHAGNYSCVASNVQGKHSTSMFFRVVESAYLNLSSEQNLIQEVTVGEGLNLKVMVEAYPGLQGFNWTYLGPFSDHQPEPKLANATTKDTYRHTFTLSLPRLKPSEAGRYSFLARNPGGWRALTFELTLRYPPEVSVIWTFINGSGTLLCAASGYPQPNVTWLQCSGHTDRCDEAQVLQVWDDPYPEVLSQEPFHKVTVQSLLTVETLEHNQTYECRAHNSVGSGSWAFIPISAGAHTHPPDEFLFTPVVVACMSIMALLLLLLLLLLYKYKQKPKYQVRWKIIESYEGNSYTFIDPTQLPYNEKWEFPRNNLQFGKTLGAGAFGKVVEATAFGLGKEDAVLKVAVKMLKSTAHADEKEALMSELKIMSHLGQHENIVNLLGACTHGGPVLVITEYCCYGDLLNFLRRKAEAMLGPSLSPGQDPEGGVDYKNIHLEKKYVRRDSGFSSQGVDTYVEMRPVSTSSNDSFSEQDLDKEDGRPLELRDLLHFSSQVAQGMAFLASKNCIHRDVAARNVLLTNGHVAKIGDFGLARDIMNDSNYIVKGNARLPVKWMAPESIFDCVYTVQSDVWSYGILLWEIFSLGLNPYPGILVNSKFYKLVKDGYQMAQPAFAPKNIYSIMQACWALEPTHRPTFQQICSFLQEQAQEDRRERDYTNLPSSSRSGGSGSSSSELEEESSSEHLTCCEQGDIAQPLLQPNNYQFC
Sequence of Serine/threonine-protein kinase PLK1 (Homo sapiens) (P53350 whole entry): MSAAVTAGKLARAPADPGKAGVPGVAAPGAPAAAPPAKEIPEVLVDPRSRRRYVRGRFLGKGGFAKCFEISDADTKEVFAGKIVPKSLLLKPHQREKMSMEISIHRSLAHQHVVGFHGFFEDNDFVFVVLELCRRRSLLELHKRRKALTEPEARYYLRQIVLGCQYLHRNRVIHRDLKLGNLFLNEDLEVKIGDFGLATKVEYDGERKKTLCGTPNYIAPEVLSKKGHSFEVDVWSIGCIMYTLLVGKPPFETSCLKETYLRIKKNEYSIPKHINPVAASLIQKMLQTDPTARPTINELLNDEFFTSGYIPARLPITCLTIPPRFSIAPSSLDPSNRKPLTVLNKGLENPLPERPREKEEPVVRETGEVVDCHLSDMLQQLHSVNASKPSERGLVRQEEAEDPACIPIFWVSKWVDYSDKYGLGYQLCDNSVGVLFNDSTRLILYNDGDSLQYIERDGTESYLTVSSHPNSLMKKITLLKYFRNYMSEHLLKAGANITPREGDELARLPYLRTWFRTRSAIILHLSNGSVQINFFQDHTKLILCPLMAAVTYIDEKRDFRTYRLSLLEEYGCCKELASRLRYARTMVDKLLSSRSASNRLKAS
Sequence of Vascular endothelial growth factor receptor 3 (Homo sapiens) (P35916 whole entry): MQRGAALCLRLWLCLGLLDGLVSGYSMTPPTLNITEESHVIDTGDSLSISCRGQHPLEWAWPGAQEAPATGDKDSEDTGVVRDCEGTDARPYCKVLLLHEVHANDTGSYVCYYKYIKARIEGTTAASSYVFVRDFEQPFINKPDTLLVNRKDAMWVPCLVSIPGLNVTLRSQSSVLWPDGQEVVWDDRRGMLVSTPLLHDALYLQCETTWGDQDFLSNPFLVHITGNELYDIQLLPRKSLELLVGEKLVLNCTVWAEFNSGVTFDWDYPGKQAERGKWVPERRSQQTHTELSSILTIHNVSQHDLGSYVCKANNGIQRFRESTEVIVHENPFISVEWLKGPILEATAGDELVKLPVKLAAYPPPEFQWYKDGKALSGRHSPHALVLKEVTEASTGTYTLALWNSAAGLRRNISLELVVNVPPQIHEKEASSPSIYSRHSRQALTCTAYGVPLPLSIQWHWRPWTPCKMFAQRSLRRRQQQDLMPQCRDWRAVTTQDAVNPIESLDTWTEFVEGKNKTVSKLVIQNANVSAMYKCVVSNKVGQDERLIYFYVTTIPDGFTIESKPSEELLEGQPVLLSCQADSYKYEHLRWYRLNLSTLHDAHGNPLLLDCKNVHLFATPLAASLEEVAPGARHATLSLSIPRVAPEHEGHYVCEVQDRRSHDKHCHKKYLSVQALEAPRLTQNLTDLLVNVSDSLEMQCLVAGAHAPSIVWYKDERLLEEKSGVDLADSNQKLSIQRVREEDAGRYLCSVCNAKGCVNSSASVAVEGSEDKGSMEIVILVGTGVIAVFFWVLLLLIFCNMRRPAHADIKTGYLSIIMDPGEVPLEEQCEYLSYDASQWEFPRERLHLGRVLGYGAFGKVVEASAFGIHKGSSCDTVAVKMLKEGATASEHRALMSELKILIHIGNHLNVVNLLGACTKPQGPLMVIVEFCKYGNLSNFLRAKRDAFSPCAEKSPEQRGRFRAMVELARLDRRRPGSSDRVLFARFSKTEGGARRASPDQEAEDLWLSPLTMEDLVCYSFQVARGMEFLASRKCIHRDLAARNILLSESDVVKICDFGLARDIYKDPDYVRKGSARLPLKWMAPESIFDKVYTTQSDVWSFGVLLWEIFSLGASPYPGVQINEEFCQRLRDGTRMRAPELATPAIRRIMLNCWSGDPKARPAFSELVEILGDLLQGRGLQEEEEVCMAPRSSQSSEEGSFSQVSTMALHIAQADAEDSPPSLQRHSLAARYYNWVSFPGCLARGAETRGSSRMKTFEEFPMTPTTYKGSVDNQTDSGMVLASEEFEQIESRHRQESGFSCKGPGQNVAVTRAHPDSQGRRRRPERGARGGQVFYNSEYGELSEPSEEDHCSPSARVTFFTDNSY
Sequence of Serine/threonine-protein kinase Nek6 (Homo sapiens) (Q9HC98 whole entry): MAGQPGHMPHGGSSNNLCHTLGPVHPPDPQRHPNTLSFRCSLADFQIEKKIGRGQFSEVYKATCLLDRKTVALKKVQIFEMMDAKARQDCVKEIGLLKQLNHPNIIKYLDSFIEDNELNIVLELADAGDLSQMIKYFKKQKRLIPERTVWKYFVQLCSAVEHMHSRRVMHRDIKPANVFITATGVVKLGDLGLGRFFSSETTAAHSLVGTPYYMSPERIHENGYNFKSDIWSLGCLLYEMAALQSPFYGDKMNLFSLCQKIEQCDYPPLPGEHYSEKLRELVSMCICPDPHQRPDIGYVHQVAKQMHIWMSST
Sequence of Serine/threonine-protein kinase Nek7 (Homo sapiens) (Q8TDX7 whole entry, looked up): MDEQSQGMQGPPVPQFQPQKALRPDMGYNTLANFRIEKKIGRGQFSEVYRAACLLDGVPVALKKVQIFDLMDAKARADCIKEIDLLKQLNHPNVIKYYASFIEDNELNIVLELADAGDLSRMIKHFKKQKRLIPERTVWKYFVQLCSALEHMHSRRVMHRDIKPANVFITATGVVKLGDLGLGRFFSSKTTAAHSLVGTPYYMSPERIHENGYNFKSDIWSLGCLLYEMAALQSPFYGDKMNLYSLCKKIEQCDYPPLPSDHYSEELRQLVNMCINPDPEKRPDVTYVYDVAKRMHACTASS

SMILES: CC1(C)CC(n2cnc(-c3ccc(F)cc3)c2-c2ccnc(N)n2)CC(C)(C)N1
- inhibition [1]: 0.72%
- inhibition [2]: 0.9%
- inhibition [3]: 0.83%
- inhibition [4]: 1.02%
- inhibition [5]: 2.07%
- inhibition [6]: 1.95%
- inhibition [7]: 0.37%
- inhibition [8]: 3.74%
- inhibition [9]: 1.39%
- inhibition [10]: 5.35%
- inhibition [11]: 2.47%
- inhibition [12]: 2.09%
- inhibition [13]: 0.76%
- inhibition [14]: -0.55%
- inhibition [15]: 0.24%
- inhibition [16]: 3.06%
- inhibition [17]: 2.77%
- inhibition [18]: 1.31%
- inhibition [19]: 0.54%
- inhibition [20]: 1.49%

SMILES: O=C(O[C@H]1CN[C@H](C#Cc2cc3ncnc(Nc4ccc5c(cnn5Cc5ccccc5)c4)c3s2)C1)N1CCOCC1
- inhibition [1]: 2.35%
- inhibition [2]: 1.14%
- inhibition [3]: -0.05%
- inhibition [4]: 0.17%
- inhibition [5]: 0.04%
- inhibition [6]: -0.55%
- inhibition [7]: 1.2%
- inhibition [8]: -1.22%
- inhibition [9]: 1.45%
- inhibition [10]: -1.71%
- inhibition [11]: -0.45%
- inhibition [12]: -1.27%
- inhibition [13]: 1.79%
- inhibition [14]: 5.51%
- inhibition [15]: 2.81%
- inhibition [16]: 1.1%
- inhibition [17]: 1.5%
- inhibition [18]: -6.02%
- inhibition [19]: 4.04%
- inhibition [20]: 1.79%
